{
  "source": "the supplement of paper PMC7156485",
  "note": "Unmarked numbers belong to inactive results.",
  "data": [
    {"test_system": "HCC1569", "test": "H1.0 immunofluorescence intensity relative to DMSO (% of DMSO); higher = stronger H1.0 induction, active = 140 or more", "details": "concentration: 10 µM; 24 h", "outline": "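Treatment: HCC1569 and TDF cells, 800 per well in 384-well plates with RPMI and 10% FBS, were given compounds at 10 µM for 24 h at 37 °C, in triplicate. Readout: after 3.7% formaldehyde fixation, cells were stained with a rabbit anti-H1.0 antibody, an AlexaFluor 647 secondary and DAPI. Reported values are H1.0 nuclear intensity or cell number as percent of the plate control, taken as the median of replicates, with positional smoothing for HCC1569.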", "values": [
      {"molecule": "Oc1cc2c(cc1O)C(c1ccccc1)CNCC2", "note": "(racemic);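 further: TDF is a line of transformed human dermal fibroblasts of mesenchymal origin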", "H1.0 immunofluorescence intensity": 93.5},
      {"molecule": "O=c1oc2c(O)c(O)cc3c(=O)oc4c(O)c(O)cc1c4c23", "note": "[Ellagic acid]", "H1.0 immunofluorescence intensity": 90.6},
      {"molecule": "CC(C)CN(CC(O)C(Cc1ccccc1)NC(=O)OC1CCOC1)S(=O)(=O)c1ccc(N)cc1", "note": "(configuration not stated) [Amprenavir]", "H1.0 immunofluorescence intensity": 108},
      {"molecule": "O=C1CCC(N2C(=O)c3ccccc3C2=O)C(=O)N1", "note": "(racemic)", "H1.0 immunofluorescence intensity": 99.3},
      {"molecule": "COc1cc2ncnc(Nc3ccc(NC(=O)c4ccccc4)cc3)c2cc1OC", "note": "[Aurora Kinase Inhibitor II]", "H1.0 immunofluorescence intensity": 133},
      {"molecule": "Cn1c(=O)c2[nH]cnc2n(C)c1=O", "note": "[Theophylline]", "H1.0 immunofluorescence intensity": 103},
      {"molecule": "COc1ccc2c(c1)c(CC(=O)O)c(C)n2Cc1ccc(F)cc1", "note": "[1-(4-Fluorobenzyl)-5-methoxy-2-methylindole-3-acetic acid]", "H1.0 immunofluorescence intensity": 85.5},
      {"molecule": "COC(C)(C)CCCC(C)CC=CC(C)=CC(=O)O", "note": "(configuration not stated) [Methoprene acid]", "H1.0 immunofluorescence intensity": 94.6},
      {"molecule": "Cl.Nc1nc2ccc(OC(F)(F)F)cc2s1", "note": "[Riluzole.HCl]", "H1.0 immunofluorescence intensity": 94.8},
      {"molecule": "CN(C)CCCN1c2ccccc2CCc2ccc(Cl)cc21.Cl", "note": "[Clomipramine hydrochloride]", "H1.0 immunofluorescence intensity": 122},
      {"molecule": "COc1cc(/C=C/C(=O)O)ccc1O", "note": "[Ferulic acid]", "H1.0 immunofluorescence intensity": 92.2},
      {"molecule": "C[N+](C)(C)CCCCCC[N+](C)(C)C.[Cl-].[Cl-]", "note": "[Hexamethonium dichloride]", "H1.0 immunofluorescence intensity": 87.7}
    ]}
  ]
}
